Hit rate of the full screen: of about 2,200 compounds, about 480 (22%) were called active. The list is a sample of the results. Results with a measured potency or affinity are listed apart. Unmarked numbers belong to inactive results. The rule behind the calls is not given here.
Assay: S. Typhimurium GFP fluorescence dose response in modified counterscreen for PhoP regulon inhibitor project (AID 1981);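 note: 0% = induced DMSO wells and 100% = uninduced wells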
Conditions: 4 h; series mostly up to 150 µM; inhibition: at the top concentration

Compound	inhibition [%]
CC(=O)Nc1ccc(S(=O)(=O)N2CCC(n3cnc4cc(F)ccc43)CC2)cc1	-8.65
CC(=O)c1c(C)n([O-])c2ccccc2[n+]1=O	1.77
O=C(CSc1nc2[nH]ncc2c(=O)[nH]1)N1CCCCC1	-11.2
Cc1ccc2nc(C(F)OC(F)(F)F)[nH]c2c1 (configuration not stated)	-19.4
Nc1cccc(-c2nc3ccc(N)cc3s2)c1	22.6
O=[N+]([O-])/C=C/c1cc2ccccc2[nH]1	32.9
CCN(CC)CCN(Cc1cc2cc3c(cc2[nH]c1=O)OCCO3)C(=O)NC1CCCCC1	-14.5
c1ccc(Oc2cc(-c3ccccc3)ncn2)cc1	2.31
COc1ccc(CN2C(=O)Cc3c2nc(N)c2c(N)nc(N4CCCCC4)c(C#N)c32)cc1	25.6
C=COC(=O)CSc1snc(SCC(=O)OC)c1C#N	-13
Cc1cccc2nc(CSc3nc4ccccc4o3)cn12	1.89
O=C(Cc1ccccc1)NC1c2ccccc2-c2ccccc21	-8.08
O=C(CSCc1ccccc1)Nc1ccc2c(c1)OCO2	-12.3
O=C(NCc1ccco1)C1CC(=O)N(CCc2ccccc2)C1 (configuration not stated)	-2.95
Cn1cccc1CC(=O)NNC(=S)Nc1ccc(Cl)cc1	1.77
NC1=NC(=Nc2ccc(Br)cc2)c2ccccc21	-1.28
N#C/C=C(/N)c1ccc(Br)cc1	7.34
O=c1c(Cl)c(Cl)cnn1-c1ccccc1	12.9
O=C(Cc1cn2ccsc2n1)Nc1ccccc1Oc1ccccc1	-11.4
N#CC1=C(N)N=C(SCc2cccc3ccccc23)C(C(N)=O)C12CCCCC2 (configuration not stated)	34.8
CCCCn1c(/N=C/c2ccccc2NS(=O)(=O)c2ccc(C)cc2)nc2ccccc21	15.6
CCOC(=O)C1=C(c2ccccc2)NC(SC)=C(C#N)C1c1ccco1 (configuration not stated)	4.7
FC(F)(F)c1cccc(NC(=S)NCCN2CCOCC2)c1	-26

Compound	inhibition [%]
Nc1nc(CSc2nc3ccccc3[nH]2)nc(N2CCOCC2)n1	-4.29
CN1/C(=C\C=N\NC(=O)c2ccccc2Br)C(C)(C)c2ccccc21	3.5
CC(C)=CCN1CCN(Cc2ccoc2)CC1CCO (configuration not stated)	-23.8
COc1ccc(N2C(=O)[C@@H]3[C@H](C2=O)[C@H]2c4ccccc4C=CN2[C@@H]3C(=O)Nc2ccccc2)cc1	12.3
COc1ccc(C(C(=O)NC2CCCC2)N(C(=O)c2ccoc2C)c2cc(C)cc(C)c2)cc1 (configuration not stated)	-16.8
Cc1cc(C)nc(Nc2ccc(N3CCCC3)cc2)n1	35.5
Cc1ccc(Nc2nc(N)nc(CC#N)n2)cc1	12.2
CSc1nnc(NC(=O)CCc2ccccc2)s1	31.3
CCOC(=O)C(C)/C(C)=N/NC(=O)c1cc2ccccc2cc1O (configuration not stated)	35
CCN(CC)CCOc1ccc2c(c1)C(=NNC(=O)c1ccccn1)c1cc(OCCN(CC)CC)ccc1-2	21.5
O=C1CC(N2CCN(Cc3ccccc3)CC2)C(=O)N1c1ccccc1 (configuration not stated)	-3.65
NC(=O)c1c(N)sc2c1CCCCC2	-4.1
COc1cccc(C2CC(c3ccccc3OC)n3nc(N)nc3N2)c1 (configuration not stated)	-9.32
COc1ccc(CC(=O)n2nc(-c3ccccc3)nc2NCc2ccco2)cc1	-5.7
CCn1c(Cc2ccccc2)nnc1SCC(=O)Nc1ccc(S(N)(=O)=O)cc1	-19.4
C/C(=N\NC(=O)c1c(Cl)c(C)nn1C)c1cccc(NC(=O)COc2ccc(Cl)cc2)c1	0.33
Cc1cccc(C)c1OCC(=O)Nn1c(COc2ccccc2)nc2ccccc2c1=O	-24.9
COc1cccc(/C=N/n2c(C)nc3ccccc3c2=O)c1O	2.55
C=CCNC(=O)c1ccc(N(C)S(=O)(=O)c2ccc(OC)cc2)cc1	4.47
O=C(Nc1nc2ccc(SC(F)F)cc2s1)c1ccc2c(c1)S(=O)(=O)c1ccccc1C2=O	-4.49
Oc1ccc(Nc2nc(-c3cccs3)cs2)cc1	30.8
COC(=O)c1cc(C)nc2c1C(=O)C(=O)C=C2N1CCOCC1	7.24
Nc1ccc(Nc2ccccc2N)cc1	19

Compound	inhibition [%]
Nc1ccc(Nc2ccccc2)c(Cl)c1	3.59
O=C(OCC(=O)c1ccc(S(=O)(=O)N2CCCC2)cc1)C1=COCCO1	5.66
O=C(NC(NC(=S)Nc1ccc(Cl)c(Cl)c1)C(Cl)(Cl)Cl)c1ccco1 (configuration not stated)	-7.65
O=C(NCc1ccco1)c1ccc(Br)s1	-1.93
CCCCN(C)C(=O)c1cn(C)c2ccc(S(=O)(=O)N(C)C)cc2c1=O	5.65
CCOC(=O)c1cnc(SCC(=O)Nc2ccc(N3CCOCC3)c(Cl)c2)nc1N	-2.55
Cc1nc(NCc2ccc3c(c2)OCO3)c2oc3ccccc3c2n1	-17.7
COc1ccc(/C=C/C(=O)NCCc2nc3ccccc3[nH]2)cc1	8.18
CCCCn1c(/N=C/c2c[nH]c3ccccc23)nc2ccccc21	15.1
O=C1CCc2cc(S(=O)(=O)N3CCN(c4cccc(Cl)c4)CC3)ccc2N1	-2.32
C=CCN(C(=O)c1cccc(S(=O)(=O)N2CCN(C)CC2)c1)c1nc(-c2ccccc2)cs1	-7.5
O=C(CCC(=O)c1cccs1)OCC(=O)N1CCN(S(=O)(=O)c2ccccc2)CC1	-8.31
O=C1c2ccccc2C(=O)N1CCCc1nc2ccccc2c(=O)n1Cc1ccco1	-21.1
O=C(NCCc1cn2ccccc2n1)c1ccccc1F	2.71
O=C(c1ccco1)[C@@H]1[C@@H]2C(=O)N(c3ccc(F)cc3)C(=O)[C@@H]2[C@H]2C=Cc3ccccc3N21	29.2
Clc1ccc(-c2csc3ncnc(N4CCc5ccccc5C4)c23)cc1	-12.2
CCCCN(C(=O)NC(=O)Nc1nc2ccc(OC)cc2s1)S(C)(=O)=O	17
c1csc(C2Nc3ccccc3-c3nc4ccccc4n32)c1 (configuration not stated)	19.2
c1ccc(CSc2snnc2-c2ccccc2)cc1	-3.35
O=C(Cc1c[nH]c2ccccc12)N/N=C/c1ccc(F)cc1	-10.3
O=c1[nH]c(NNC(=S)NCc2ccccc2)nc2c1C1(CCCCC1)Cc1ccccc1-2	0.42
CN(C(=O)c1cccc(C#N)c1)c1nnc(-c2cnccn2)s1	-4.29
COc1ccc(-c2ccccc2)cc1NCc1ccccc1C	-12.8

Compound	inhibition [%]
CC(=O)Nc1cccc(-c2csc(Nc3cccc(C)n3)n2)c1	-15.6
CCOC(=O)C1=C(C)NC(=O)NC1c1ccsc1 (configuration not stated)	1.33
CCOC(=O)C(NC(=O)c1cccc(Cl)c1)(OCc1ccccc1)C(F)(F)F (configuration not stated)	0.14
Cc1ccc(C(=O)N2CC3(C(C)C)CN(C(=O)c4ccc(C)cc4)CC(C(C)C)(C2)C3=O)cc1	-13.8
O=C(N/N=C/c1ccco1)c1cccc(S(=O)(=O)Nc2ccccc2Cl)c1	4.33
Cc1ccc(-n2c(C)cc(/C=N/NC(N)=S)c2C)cc1	14.2
CCn1c2ccccc2c2cc(/C=N/NC(=O)c3ccccc3)ccc21	20.8
CCN(CC)S(=O)(=O)c1cccc(C(=O)NC(Cc2c[nH]c3ccccc23)c2nnc3n2CCC3)c1 (configuration not stated)	-22
O=C(/C=C\c1ccco1)Nc1nc(-c2ccccc2)cs1	1.32
COc1cccc(OC)c1C(=O)NC(=S)Nc1cc(-c2nc3ccccc3[nH]2)ccc1Cl	-22.6
Cc1[nH]c2ccccc2c1/C=N/Nc1ccc(F)cc1F	13.6
N#Cc1nc(-c2cccs2)oc1NCCCN1CCOCC1	9.92
c1ccc(Nc2cc(Nc3ccccc3)[nH]n2)cc1	-0.38
Oc1c(Br)cc(Br)cc1C=NCc1ccccc1	16.4
Cc1ccc(-n2sc3ccccc3c2=O)cc1S(=O)(=O)N1CCCCC1	32.3
Cc1ccc(C)c(-c2nc3ccc(N)cc3[nH]2)c1	15.5
c1ccc(CCNc2nc3ccccc3s2)cc1	-7.07
CC(=O)Nc1ccc(C(=O)N2CCN(C(=O)c3ccco3)CC2)cc1	0.79
Cc1cccnc1N(C(=O)Nc1ccccc1)C1=NCC(C)(C)S1	2.03
CN1C(=O)/C(=C/c2cccn2-c2ccc3ccccc3c2)C(=O)NC1=S	-0.34
CCOc1cc(/C=C2/NC(=O)N(CC(=O)Nc3cccc(C)c3)C2=O)ccc1OC	-16.1
COc1ccc(C(C)C)cc1S(=O)(=O)Nc1ccc(Cl)cn1	-22.6
Cc1ccc2[nH]c3c(=O)n(CCc4cnc[nH]4)cnc3c2c1	4.47

Compound	inhibition [%]
c1ccc(-n2cnc3cc(NCc4ccncc4)ccc32)cc1	0.09
Cc1[nH]c2ccccc2c1C1=CCNCC1	3.1
CCOC(=O)C1CCCN(C(=O)c2sc3nc(C)nc(N4CCOCC4)c3c2C)C1 (configuration not stated)	-11.8
Cc1cc(C(=O)COC(=O)CNC(=O)c2ccco2)c(C)n1Cc1ccco1	-20
CN(C)c1ccc(/C=N/c2cc(-c3ccccc3)nn2-c2ccccc2)cc1	-16.3
Cc1ccc(N2C(=O)CC(n3ccnc3)C2=O)cc1C (configuration not stated)	3.87
Cc1cc(NC(=O)c2cnn3cccnc23)no1	5.39
COc1ccc(-c2cc(C(=O)Nc3cc(C)n(Cc4ccc(Cl)cc4)n3)no2)cc1OC	3.32
O=C(NCCSCc1ccccc1)c1ccc(F)cc1	-11.2
COC(=O)CN1C(c2ccc(OC)cc2)=Nc2ccc(Cl)cc2C1c1ccccc1 (configuration not stated)	-9.48
Cc1ccc(-c2cc(C(=O)Nc3nccs3)c3ccccc3n2)o1	37.3
Nc1nc(N2CCN(C/C=C/c3ccccc3)CC2)nc2ccccc12	-3.63
O=C(O)CCC(=O)NCC1OCCc2ccccc21 (configuration not stated)	3.15
Cc1nc2ccccn2c1C(=O)N/N=C/c1ccccc1[N+](=O)[O-]	-3.37
COc1c(/C=N/Nc2nc(N3CCCCC3)nc(N3CCCCC3)n2)cccc1[N+](=O)[O-]	-6.83
Cc1cc(/C=N\NC(=O)c2cccs2)c(C)n1-c1ccc2ncccc2c1	19.8
COC(=O)c1cn(C(=O)c2cccs2)c2ccccc12	-2.01
CCOC(=O)C(NC(=O)CC)(Nc1ccc(C(O)(C(=O)OCC)C(F)(F)F)cc1C)C(F)(F)F (configuration not stated)	-14.8
CN(C(=O)c1ccc2c(c1)OCO2)C1(C(=O)NC2CCCCC2)CCCCC1	-4.9
O=C(CSc1nnc(Cc2ccccc2)o1)NCCc1ccccc1	-16.5
